10 compounds from PubChem BioAssay can be followed below.

A short description of the assay: binders of probe aHhip on microarray, primary screen, stem cell growth factor project, biochemical, small-molecule microarray, fluorescence 635/667 (AID 1087).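 Also: score merges spot fluorescence at 667nm with spot signal to noise ratio.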 Particulars: higher = more signal.
Compound `COc1ccc([Si](C)(C)[C@H]2[C@H](CC(=O)N(CCO)Cc3ccccc3)O[C@@]3(C(=O)N(Cc4ccc(N5C(=O)c6cccc7cccc5c67)cc4)c4ccccc43)[C@@H]2C)cc1` gave a composite z-score of 0.12.

`COC(=O)[C@@]1(Cc2ccccc2)[C@H]2c3cc(C(=O)N(C)C)n(CCF)c3C[C@H]2CN1C(=O)c1ccccc1` returned a composite z-score of -0.0296.

As to `C=CCC(OC(C)=O)[C@@H]1[C@@H](N(Cc2ccc(-c3ccccc3)cc2)C(=O)Cc2ccc(OC)cc2)c2cc(OCCCO)ccc2N1C(=O)c1ccc2ccccc2c1` (stereo not given in full), the composite z-score is -0.283.

`C=C(C(=O)CC[C@@H](OC(=O)c1cccnc1)c1cccc(OCCO)c1)C(C)C`: the composite z-score was -0.236.

`CCCC=C(CCC)[C@@H](NC(=O)c1ccc(C(=O)OC)cc1)c1ccc(C(=O)OC)cc1` yielded a composite z-score of 2.54.

In turn, `[N-]=[N+]=NCc1ccccc1C[C@]1(C(=O)N2CCCCC2)COC(c2ccc(OCCCO)cc2)=N1` displayed a composite z-score of 2.35.

On to `COC(=O)[C@@]1(Cc2ccc(F)cc2)[C@H]2c3cc(C(=O)N4CCCC4)n(Cc4ccc(OC(F)(F)F)cc4)c3C[C@H]2CN1C(=O)c1ccccc1`, for which the composite z-score was -0.0074.

Take `Cc1ccc(S[C@]2(C(=O)NCc3ccccc3)CC(=O)N(Cc3ccccc3C(F)(F)F)[C@@H]2c2ccc(CO)cc2I)cc1`: the composite z-score is -0.251.

As to `COCCOC(=O)N1C(=O)[C@@]2(c3cc(C#CC4(O)CCCCCC4)ccc31)[C@H](C(N)=O)[C@H]1C(=O)O[C@H](c3ccccc3)[C@H](c3ccccc3)N1[C@@H]2c1ccc(OCCO)cc1`, the composite z-score is 0.189.

As for `OCCCc1cc[n+](Cc2cc3c(cc2Br)OCO3)cc1`, the composite z-score was -0.383.
